The record followed here is PubChem BioAssay (NCI).

Assay [1] in a line: NCI Yeast Anticancer Drug Screen. Data for the rad50 strain (AID 155).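 Also: 0% = growth of vehicle-only cultures of the same strain.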 The settings on record: S. cerevisiae rad50 strain growth inhibition, stronger effect = higher value. The gist of the method:
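Compounds were tested on a yeast strain with an engineered DNA damage repair alteration; the reported value is growth inhibition normalised to vehicle treatment.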

Assay [2] is described as follows: NCI Yeast Anticancer Drug Screen. Data for the mec2-1 strain (AID 157). The conditions noted are these: S. cerevisiae mec2-1 strain, stronger effect = higher value. In short, it runs like this:
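Cells of the genetically defined mec2-1 yeast strain are incubated with test compound. Inhibition of growth is calculated against vehicle-treated controls.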

The nature of assay [3]: NCI Yeast Anticancer Drug Screen. Data for the sgs1 mgt1 strain (AID 161).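 Also: 0% = growth of cultures given vehicle only.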 The conditions noted are these: S. cerevisiae sgs1 mgt1 strain, stronger effect = higher value. The gist of the method:
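Mutant yeast exposed to compound; growth scored against vehicle-only wells.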

Assay [4] in a line: NCI Yeast Anticancer Drug Screen. Data for the cln2 rad14 strain (AID 165).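 Also: 0% = growth equal to vehicle treated cultures.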 The conditions noted are these: S. cerevisiae cln2 rad14 strain, stronger effect = higher value. In short, it runs like this:
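The screen exposed genetically defined yeast (cln2 rad14) to test compounds and scored growth inhibition relative to vehicle-treated controls.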

A short description of assay [5]: NCI Yeast Anticancer Drug Screen. Data for the bub3 strain (AID 167). The settings on record: S. cerevisiae bub3 mutant strain, stronger effect = higher value. In short, it runs like this:
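Growth of a checkpoint-deficient yeast mutant is measured after compound exposure. Values represent inhibition relative to vehicle.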

The nature of assay [6]: NCI Yeast Anticancer Drug Screen. Data for the mlh1 rad18 strain (AID 175). The settings on record: S. cerevisiae mlh1 rad18 strain growth inhibition, stronger effect = higher value. The gist of the method:
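Compound-treated yeast growth, normalised to vehicle controls. Strain bears defined DNA repair mutations.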

The mark [7] stands for this setting: at 5.0 µM (retest, dose inferred, filed as 0.5).
The mark [8] stands for this setting: at 50.0 µM (retest, dose inferred, filed as 5.0).

This is part of a sample that, as a whole, favours compounds with a hit. Of some 79,000 tested, about 15% had one in any assay. Unmarked numbers belong to inactive results. The source made the active and inactive calls. Rule as the data show it: active = growth inhibition above about 70%; inactive = the rest.

For `Clc1ccc(-c2cc(=[N+]3CC[N+](=c4cc(-c5ccc(Cl)cc5)ss4)CC3)ss2)cc1`, the growth inhibition in assay [1] (setting [7]) was 8%; in assay [1] (setting [8]), 3%; in assay [1] (at 50.0 µM) it was 98.3% (active); in assay [2] (setting [7]) it was -158%; in assay [2] (setting [8]) it was -3%; in assay [2] (at 50.0 µM), 98.2% (active). Further, the growth inhibition in assay [3] (setting [7]) was 2%; in assay [3] (setting [8]), 4%; in assay [3] (at 50.0 µM), 98.9% (active); in assay [4] (setting [7]), 5%; in assay [4] (setting [8]), -9%; in assay [4] (at 50.0 µM) it was 95.7% (active). The growth inhibition in assay [5] (setting [7]) is 3%; in assay [5] (setting [8]), -2%; in assay [5] (at 50.0 µM), 98% (active); in assay [6] (setting [7]), 7%; in assay [6] (setting [8]), 4%; in assay [6] (at 50.0 µM), 98.5% (active).
In the case of `CNC(=O)Oc1ccccc1/C=N\Sc1ccc(Cl)cc1`, the growth inhibition in assay [1] (setting [7]) was -2%; in assay [1] (setting [8]) it was 21%; in assay [1] (at 50.0 µM), 97.2% (active); in assay [2] (setting [7]) it was 1%; in assay [2] (setting [8]), 21%; in assay [2] (at 50.0 µM), 99% (active). Further, the growth inhibition in assay [3] (setting [7]) was 3%; in assay [3] (setting [8]), 43%; in assay [3] (at 50.0 µM) it was 98.9% (active); in assay [4] (setting [7]), -4%; in assay [4] (setting [8]), 10%; in assay [4] (at 50.0 µM), 82.8% (active). The growth inhibition is -4% in assay [5] (setting [7]); 6% in assay [5] (setting [8]); 98.6% (active) in assay [5] (at 50.0 µM); -2% in assay [6] (setting [7]); 35% in assay [6] (setting [8]); 99.2% (active) in assay [6] (at 50.0 µM).
In the case of `Oc1c(Cl)cc(-c2cc(Cl)c(O)c(Cl)c2)cc1Cl`, the growth inhibition is 95% (active) in assay [1] (setting [7]); 94% (active) in assay [1] (setting [8]); 84.2% (active) in assay [1] (at 50.0 µM); 96% (active) in assay [2] (setting [7]); 97% (active) in assay [2] (setting [8]); 89% (active) in assay [2] (at 50.0 µM). The growth inhibition in assay [3] (setting [7]) was 89% (active); in assay [3] (setting [8]), 97% (active); in assay [3] (at 50.0 µM), 89.7% (active); in assay [4] (setting [7]), 57%; in assay [4] (setting [8]), 98% (active); in assay [4] (at 50.0 µM), 87.6% (active). Further, the growth inhibition was 92% (active) in assay [5] (setting [7]); 96% (active) in assay [5] (setting [8]); 86.7% (active) in assay [5] (at 50.0 µM); 99% (active) in assay [6] (setting [7]); 99% (active) in assay [6] (setting [8]); 84.9% (active) in assay [6] (at 50.0 µM).
As for `CC(Cc1ccccc1)N(C)Cc1ccc(-c2ccccc2)o1` (configuration not stated), the growth inhibition is 27% in assay [1] (setting [7]); 91% (active) in assay [1] (setting [8]); 31.2% in assay [1] (at 50.0 µM); 7% in assay [2] (setting [7]); 75% (active) in assay [2] (setting [8]); 34% in assay [2] (at 50.0 µM). The growth inhibition is 14% in assay [3] (setting [7]); 94% (active) in assay [3] (setting [8]); 63.6% in assay [3] (at 50.0 µM); 16% in assay [4] (setting [7]); 88% (active) in assay [4] (setting [8]); 14.6% in assay [4] (at 50.0 µM). Further, the growth inhibition is 6% in assay [5] (setting [7]); 96% (active) in assay [5] (setting [8]); 20.6% in assay [5] (at 50.0 µM); 12% in assay [6] (setting [7]); 91% (active) in assay [6] (setting [8]); 81.3% (active) in assay [6] (at 50.0 µM).
Turning to `CCC[CH2][Sn]1([CH2]CCC)[O]CC(CN2CCCC2)[O]1` (configuration not stated), the growth inhibition in assay [1] (setting [7]) is 30%; in assay [1] (setting [8]) it was 96% (active); in assay [1] (at 50.0 µM), 83.8% (active); in assay [2] (setting [7]), 28%; in assay [2] (setting [8]), 98% (active); in assay [2] (at 50.0 µM), 87.3% (active). Also, the growth inhibition in assay [3] (setting [7]) was 46%; in assay [3] (setting [8]), 97% (active); in assay [3] (at 50.0 µM), 84.2% (active); in assay [4] (setting [7]), 26%; in assay [4] (setting [8]), 95% (active); in assay [4] (at 50.0 µM), 82.3% (active). The growth inhibition in assay [5] (setting [7]) is 36%; in assay [5] (setting [8]), 97% (active); in assay [5] (at 50.0 µM), 86.9% (active); in assay [6] (setting [7]) it was 48%; in assay [6] (setting [8]), 97% (active); in assay [6] (at 50.0 µM), 82.2% (active).
As for `O=[N+]([O-])[O-].O=[N+]([O-])[O-].[Au].[Au].c1ccc([P-]c2ccccc2)cc1.c1ccc([P-]c2ccccc2)cc1`, the growth inhibition in assay [1] (setting [7]) was 62%; in assay [1] (setting [8]), 94% (active); in assay [1] (at 50.0 µM), 87.8% (active); in assay [2] (setting [7]), 47%; in assay [2] (setting [8]) it was 95% (active); in assay [2] (at 50.0 µM) it was 91.4% (active). Also, the growth inhibition in assay [3] (setting [7]) is 59%; in assay [3] (setting [8]), 96% (active); in assay [3] (at 50.0 µM), 91.3% (active); in assay [4] (setting [7]) it was 29%; in assay [4] (setting [8]), 96% (active); in assay [4] (at 50.0 µM), 89.5% (active). For the same compound, the growth inhibition is 53% in assay [5] (setting [7]); 96% (active) in assay [5] (setting [8]); 88.9% (active) in assay [5] (at 50.0 µM); 72% (active) in assay [6] (setting [7]); 95% (active) in assay [6] (setting [8]); 86.7% (active) in assay [6] (at 50.0 µM).
For `CC1=[N+](Cc2cc(C)cc(C)c2O)CCCC1`, the growth inhibition is -5% in assay [1] (setting [7]); 4% in assay [1] (setting [8]); -5.5% in assay [1] (at 50.0 µM); -8% in assay [2] (setting [7]); -9% in assay [2] (setting [8]); -7.45% in assay [2] (at 50.0 µM). The growth inhibition in assay [3] (setting [7]) is -5%; in assay [3] (setting [8]) it was -57%; in assay [3] (at 50.0 µM), 41.2%; in assay [4] (setting [7]), -2%; in assay [4] (setting [8]), -4%; in assay [4] (at 50.0 µM) it was -3%. Besides, the growth inhibition is -8% in assay [5] (setting [7]); -1% in assay [5] (setting [8]); 1.2% in assay [5] (at 50.0 µM); -13% in assay [6] (setting [7]); -8% in assay [6] (setting [8]); -24.7% in assay [6] (at 50.0 µM).
Consider `COc1ccc(Br)cc1/C=C/[N+](=O)[O-]`, for which the growth inhibition was 90% (active) in assay [1] (setting [7]); 99% (active) in assay [1] (setting [8]); 99.3% (active) in assay [1] (at 50.0 µM); 90% (active) in assay [2] (setting [7]); 99% (active) in assay [2] (setting [8]); 99.2% (active) in assay [2] (at 50.0 µM). Moreover, the growth inhibition is 91% (active) in assay [3] (setting [7]); 99% (active) in assay [3] (setting [8]); 99.4% (active) in assay [3] (at 50.0 µM); 83% (active) in assay [4] (setting [7]); 99% (active) in assay [4] (setting [8]); 77.8% (active) in assay [4] (at 50.0 µM). Further, the growth inhibition is 92% (active) in assay [5] (setting [7]); 99% (active) in assay [5] (setting [8]); 96.1% (active) in assay [5] (at 50.0 µM); 92% (active) in assay [6] (setting [7]); 99% (active) in assay [6] (setting [8]); 98.7% (active) in assay [6] (at 50.0 µM).
With `Cn1c2cccc(=O)c-2nc2ccccc21`, the growth inhibition was -14% in assay [1] (setting [7]); 85% (active) in assay [1] (setting [8]); 82.5% (active) in assay [1] (at 50.0 µM); 6% in assay [2] (setting [7]); 62% in assay [2] (setting [8]); 52.2% in assay [2] (at 50.0 µM). Further, the growth inhibition was 1% in assay [3] (setting [7]); 49% in assay [3] (setting [8]); 21.3% in assay [3] (at 50.0 µM); -22% in assay [4] (setting [7]); 34% in assay [4] (setting [8]); -2.9% in assay [4] (at 50.0 µM). Also, the growth inhibition is -12% in assay [5] (setting [7]); 56% in assay [5] (setting [8]); 41.9% in assay [5] (at 50.0 µM); 9% in assay [6] (setting [7]); 77% (active) in assay [6] (setting [8]); 60% in assay [6] (at 50.0 µM).
